High-throughput results deposited in PubChem by National Center for Advancing Translational Sciences (NCATS).
Sampled rows, rich in hits. Any-hit rate of the full collection: about 6.5%.
VACV Venus inh = inhibitors of vaccinia virus (Venus reporter). 330,000 tested, 0.46% active. Vaccinia virus Venus reporter expression, fluorescence. Potency, µM (series often up to 36.5 µM), inactives show at the top dose activity change, negative = inhibition, most hits filed as inhibitors. AID 720580; calls by dose curve; tested in A549 cells; also: potency is read from the fitted curve at half-maximal effect; nearly all actives have a fitted effect of over 30% in size
Vaccinia mCherry = vaccinia inhibition (mCherry reporter) | 310,000 tested, 0.63% active | Potency, µM (doses to about 36.5 µM), inactives show at the top dose activity change, negative = inhibition, usual class: inhibitors | Vaccinia virus mCherry reporter infection, fluorescence; calls by dose curve; tested in A549 cells; also: potency is read from the fitted curve at half-maximal effect; nearly all actives have a fitted effect of over 35% in size
FMDV inh = foot and mouth disease virus antiviral activity; AID 1159524; 410,000 tested, 1.2% active; Potency, µM (doses to about 57.9 µM), for the others: top-dose activity change, negative = inhibition, actives largely listed as inhibitors; FMDV antiviral cell-based qHTS; calls by dose curve; tested in HEK293T cells; also: read-out not given here; potency is read from the fitted curve at half-maximal effect; nearly all actives have a fitted effect of over 45% in size
HCMV antiviral = human cytomegalovirus inhibition. HFF cells, HCMV-luciferase reporter, 72 h; stronger effect = lower value. activity change, negative = inhibition, % at 57.5 µM. 410,000 tested, 4.5% active. AID 1259415; in the data active = activity change below about -60%; inconclusive = no clear call, values can overlap the other calls; inactive = above about -39%
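Screen run at 2 compound doses on HFFs infected with reporter HCMV, MOI 1 PFU/cell. Luciferase activity from cell lysates at 72 h post infection gave inhibition relative to buffer-only and Salinomycin wells.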
Lassa entry inh = blocks Lassa virus binding to or entry into cells; Lassa virus pseudotype entry inhibition, cell reporter; Potency, µM (highest dose often 37.9 µM), for the others: at the top dose activity change, negative = inhibition, hits mostly inhibitors; 300,000 tested, 1.2% active; calls by dose curve; tested in HEK293 cells; also: potency is read from the fitted curve at half-maximal effect; nearly all actives have a fitted effect of over 50% in size
Marburg entry inh = blocks Marburg virus binding to or entry into cells; Potency, µM (doses to about 37.8 µM), for the others: at the top dose activity change, negative = inhibition, most hits filed as inhibitors; 300,000 tested, 1.8% active; Marburg virus pseudotyped entry inhibition, cell reporter; calls by dose curve; tested in HEK293 cells; also: potency is read from the fitted curve at half-maximal effect
The depositor's hits bear a star; i = inactive; ? = inconclusive; / = not tested or not shown; ! = a repeat was not active; [ ] = dose if it differs, or a comment. % is scaled to controls: 0 for no effect and ±100 for the full control effect.

SMILES | VACV Venus inh | Vaccinia mCherry | FMDV inh | HCMV antiviral | Lassa entry inh | Marburg entry inh
CC(=O)NCc1nc2cccnc2n1Cc1ccccc1 | -6% | -12% | -10% | -19 | 3%[46.1 µM] | /
CCc1ccc2[nH]c(=O)c(CN(CCCN3CCOCC3)C(=O)Nc3cccc(Cl)c3)cc2c1 | ? | / | ? | -14 | ? | 18µM*
CC1CN=C(c2ccc(Cl)cc2)c2c3ccc(C(F)(F)F)cc3[n+]([O-])n21 (configuration not stated) | / | / | / | 5 | / | /
COc1ccc(C(=O)/C=C/c2ccc(N(C)C)cc2)c(OC)c1 | 7% | ? | 43% | -6 | 10µM* | 7.1µM*
CCN(C(=O)c1oc2ccc(S(=O)(=O)N3CCCCCC3)cc2c1C)c1ccccc1 | -11% | -13% | 0% | -9 | ? | /
C=C1C[C@H]2[C@@H]3CCc4cc(OC)ccc4[C@H]3CC[C@]12C | -20% | -12% | -1% | -69* | / | /
CSc1ccc(-c2nc(CSCC(=O)N3CCOCC3)c(C)o2)cc1 | / | / | ? | -74* | -1% | -21%
O=C(N/N=C/c1coc2ccc(Cl)cc2c1=O)c1cc(O)cc(O)c1 | -9% | -21% | -21% | 2 | -2% | -10%
O=C(Nc1ccc(Cl)c(C(F)(F)F)c1)C1Cc2c(-c3ccccc3)ccnc2O1 (configuration not stated) | -7% | i | -27% | -84* | / | /
CC(C)Oc1cccc(C(=O)C2CCCN(C(=O)c3cc(C(F)(F)F)[nH]n3)C2)c1 (configuration not stated) | -19% | -22% | -7% | -19 | 13µM* | -20%[46.1 µM]
Cc1ccc(S(=O)(=O)N2CCCc3cc(NS(=O)(=O)c4ccc(C)c(C)c4)ccc32)cc1 | -14% | -7% | 0% | -24 | -3%[46.1 µM] | /
CC(Sc1ccc(S(=O)(=O)N2CCOCC2)cn1)c1ccccc1Cl (configuration not stated) | -14% | -13% | -25% | -14 | 8.9µM* | ?
Cc1cc(N2CCC(C(=O)N3CCN(c4cccc(C)c4C)CC3)CC2)n2ncnc2n1 | -29% | ? | -16% | -89* | -16% | ?
CCOC(=O)C1CCN(C(=O)Cn2ncc3c([nH]c4ccccc43)c2=O)CC1 | -4% | -14% | -29% | -68*! | 9%[46.1 µM] | 22%[46.1 µM]
Cc1noc(-c2ccc(N(C)Cc3ccccc3)c([N+](=O)[O-])c2)n1 | 2% | 0% | 16% | 75 | ? | -12%[46.1 µM]
CSc1ccc(CN2C(=O)C(C)ON=C2c2ccccc2F)cc1 (configuration not stated) | -4% | 1% | -21% | -98* | / | /
O=C1OC(c2cccc(Cl)c2)N=C2C1C=NN2c1ccccc1 (configuration not stated) | / | / | / | / | / | 2%
Cc1ccc(Nc2ccc(N3CCN(C(=O)c4cccc([N+](=O)[O-])c4)CC3)nn2)cc1 | -24% | ? | -8% | -62* | -9%[46.1 µM] | /
Cc1cn2c(=O)cc(COc3ccccc3NC(=O)c3ccccc3C)nc2s1 | 1% | -7% | -27% | -11 | 14%[46.1 µM] | 26%[46.1 µM]
COc1cc(OC)c2c(-c3cccc(-c4ccc(C(C)=O)cc4)c3)cc(=O)oc2c1 | -7% | -33% | -2% | / | / | /
CC(C)N(C(=O)[C@H]1CC(CC(=O)NCC23CC4CC(CC(C4)C2)C3)C(=O)N2CCc3c([nH]c4ccccc34)[C@]12C)C(C)C (some centres not stated) | ? | ? | 0% | -74* | / | /
O=C(NC(NNc1ccc([N+](=O)[O-])cc1)(C(F)(F)F)C(F)(F)F)c1ccccc1Cl | / | / | ? | 6 | 5% | 24%
CN1CCN(CCC(=O)Nc2ccc(Cl)cc2)CC1 | -1% | 1% | 80% | 24 | -3%[46.1 µM] | 7%[46.1 µM]
CCOC(=O)C1CCN(CCC(=O)Nc2ccc(C)c(C)c2)CC1 | / | / | -7% | -67* | / | /
O=C(COc1ccccc1F)NNC(=O)Cn1c(=O)cnc2ccccc21 | / | / | -1% | 0 | / | /
SMILES | VACV Venus inh | Vaccinia mCherry | FMDV inh | HCMV antiviral | Lassa entry inh | Marburg entry inh
Cc1ccccc1-c1cccc(CN2CCc3nnc(C(NS(C)(=O)=O)C(C)C)n3CC2)c1 (configuration not stated) | -5% | -5% | -3% | / | / | /
O=C(COc1ccc(F)cc1Cl)Nc1nc(-c2ccccn2)cs1 | / | / | / | -82* | / | /
O=S(=O)(NC1CCN(S(=O)(=O)c2c(F)cccc2F)CC1)c1ccc2c(c1)OCCO2 | / | / | 17% | 12 | / | /
CNS(=O)(=O)c1cn(CC(=O)N2CCN(c3cc(C)ccc3C)CC2)cc1S(=O)(=O)NC | -9% | -1% | -11% | 0 | 2%[46.1 µM] | /
Cc1cnc2ccccc2c1/C=C/c1ccc(N(C)C)cc1 | -19% | -26% | / | / | / | /
CCOC(=O)Cc1csc(NC(=O)Cn2cnc3c2c(=O)n(C)c(=O)n3C)n1 | 1% | -3% | ? | 15 | 0% | 2%[46.1 µM]
CC(C)C(=O)N1c2ncnn2C2(CCCCC2)[C@@H]2CCCC[C@@H]21 | -11% | -15% | -27% | -111* | 29%[46.1 µM] | 0%[46.1 µM]
COc1ccccc1-c1cnn(C(C)(C)C(=O)NCc2ccccc2Br)c1 | / | / | / | 11 | / | /
FC(F)Sc1ccc(NC(=S)NC(c2ccccc2)c2ccccc2)cc1 | / | / | ? | -98* | ? | 18µM*
CN1C2CCC1CC(NC(=O)c1ccc(Cl)cc1)C2 (configuration not stated) | -1%[7.34 µM] | i[7.34 µM] | 8% | 35 | ? | -20%[46.1 µM]
COc1ccc(OC)c(C(=O)N2CCOc3ccc(C(C)(O)CN(C)C)cc3C2)c1 (configuration not stated) | -6% | -11% | 0% | / | / | /
Cc1cc(C(C)(C)C)cc(C)c1CC1=NCCN1 | -8% | -3% | -21% | -12 | ? | 7.9µM*
CCOc1ccc(NC(=O)C[n+]2ccc(N(C)C)cc2)cc1 | -24% | -25% | -28% | -97* | 1% | -5%
Cc1cc(C)cc(NC(=O)Cn2cc(C(=O)c3ccncc3)c(=O)c3cc(C)c(C)cc32)c1 | -13% | -9% | -15% | -34 | ? | /
CCN(C(=O)C1CCC(CNS(=O)(=O)c2cccc3nsnc23)CC1)c1ccc(C)c(C)c1 (configuration not stated) | -11% | -25% | ? | 21 | -29%[46.1 µM] | ?
Cc1nnc(SCC(=O)Nc2ccc3c(c2)OCO3)o1 | 2% | -10% | -4% | -60* | -4% | 10%[46.1 µM]
C[C@]12CCCCCC3=CC(=O)C=C[C@@]31OC(=O)CC2 | / | / | / | 6 | / | /
Cc1ccc(C(=O)c2coc3ccc(O)c(CN4CCN(C)CC4)c23)cc1 | / | / | -20% | 19 | -17% | 23µM*
C/C(O)=C(/C#N)c1nc2ccccc2[nH]1 | ? | / | -13% | -22 | 6% | 4%[46.1 µM]
CCn1c(=O)c2cc(C(=O)NCCCN3CCN(C)CC3)sc2c2ccccc21 | -15% | -15% | 6% | ? | -1%[46.1 µM] | -12%[46.1 µM]
Cc1ccc(-n2ncc(C(=O)NCCc3c[nH]c4ccccc34)c2C2CCN(C(=O)OC(C)(C)C)CC2)cc1C | -21% | ? | -21% | -29 | ? | ?
O=Cc1[nH]c2ccccc2c1N(C(=O)CCl)c1ccc([N+](=O)[O-])cc1 | -4% | -25% | -19% | -101* | ? | ?
